Results filed as inconclusive are left out. Calls of active or inactive are those of the source. Unless noted, the call rests on the fitted dose curve; in most records, active means well fitted curve in the direction sought with a large enough effect in the repeat runs; inconclusive means weak or mixed curves; inactive means flat fitted curve, though single readings scatter.
How the values were obtained:
[1] = qHTS assay to test for compound auto fluorescence at 460 nm (blue) in HEK293 cell free culture (AID 720681)
Procedure, shortened: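 Compounds were added to cell-free DMEM with 10% FBS and fluorescence read directly. The blue channel used 405 nm excitation and 460 nm emission, with triamterene as the reference fluorophore.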

[2] = qHTS assay to test for compound auto fluorescence at 535 nm (green) in HEK293 cell free culture (AID 720682)
Procedure, shortened: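 Measurement is a direct plate read of green fluorescence (485 nm in, 535 nm out) after compound addition to serum-supplemented DMEM lacking cells, with fluorescein used to express intensities.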

[3] = qHTS assay to test for compound auto fluorescence at 590 nm (red) in HEK293 cell free culture (AID 720683)
Procedure, shortened: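 Cell-free wells of DMEM with 10% FBS received compound, and intrinsic fluorescence was read at excitation/emission 540/590 nm. Values expressed as equivalence to Rose Bengal sodium.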

[4] = qHTS assay to test for compound auto fluorescence at 590 nm (red) in HepG2 cell free culture (AID 720684)
Procedure, shortened: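 Compound was pinned into wells holding MEM with 10% FBS and no cells, and red fluorescence was read at Ex/Em 540/590 nm. Signal is expressed as auto fluorescence equivalency relative to Rose Bengal sodium.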

[5] = qHTS assay to test for compound auto fluorescence at 460 nm (blue) in HepG2 cell free culture (AID 720685)
Procedure, shortened: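 Compound (23 nL) or DMSO pinned into cell-free MEM with 10% FBS; blue fluorescence read at 405/460 nm excitation/emission, expressed as auto-fluorescence equivalency to triamterene.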

[6] = qHTS assay to test for compound auto fluorescence at 535 nm (green) in HepG2 cell free culture (AID 720686)
[7] = qHTS assay to test for compound auto fluorescence at 460 nm (blue) in HepG2 cells (AID 720687)
Procedure, shortened: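 HepG2 cells in MEM with 10% FBS, attached overnight at 37 C, were exposed to compound or DMSO for 1 hr at 37 C, 5% CO2. Blue fluorescence was read at 405/460 nm, with triamterene as reference fluorophore.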

[8] = target: Glucocorticoid receptor (Homo sapiens) (UniProt P04150); test: qHTS assay to identify small molecule agonists of the glucocorticoid receptor (GR) signaling pathway (AID 720691; active means well fitted activation curve with a large enough effect in the signal ratio in the repeat runs, not every such curve was filed as active; the % refers to the signal ratio)
Procedure, shortened: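 GR-bla HeLa cells (beta-lactamase reporter under glucocorticoid response element) were plated 4 h at 37 C/5% CO2, given compounds in DMSO, and incubated 18 h at 37 C. LiveBLAzer B/G FRET substrate was added for 2 h at room temperature, then fluorescence intensity read.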

[9] = target: Glucocorticoid receptor (Homo sapiens) (UniProt P04150); test: qHTS assay to identify small molecule antagonists of the glucocorticoid receptor (GR) signaling pathway (AID 720692; active means well fitted inhibition curve with a large enough effect in the signal ratio in the repeat runs, not every such curve was filed as active; the % refers to the signal ratio)
Procedure, shortened: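 GR-bla HeLa cells (beta-lactamase reporter under glucocorticoid response element) were pre-plated 4 h at 37 C, treated with compounds plus 5 nM dexamethasone (final) for 18 h, then read by LiveBLAzer B/G FRET fluorescence after 2 h.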
On the % scale 0 is the no-effect control and ±100 the full control effect.

Glucocorticoid receptor (Homo sapiens), sequence (P04150 whole entry, looked up): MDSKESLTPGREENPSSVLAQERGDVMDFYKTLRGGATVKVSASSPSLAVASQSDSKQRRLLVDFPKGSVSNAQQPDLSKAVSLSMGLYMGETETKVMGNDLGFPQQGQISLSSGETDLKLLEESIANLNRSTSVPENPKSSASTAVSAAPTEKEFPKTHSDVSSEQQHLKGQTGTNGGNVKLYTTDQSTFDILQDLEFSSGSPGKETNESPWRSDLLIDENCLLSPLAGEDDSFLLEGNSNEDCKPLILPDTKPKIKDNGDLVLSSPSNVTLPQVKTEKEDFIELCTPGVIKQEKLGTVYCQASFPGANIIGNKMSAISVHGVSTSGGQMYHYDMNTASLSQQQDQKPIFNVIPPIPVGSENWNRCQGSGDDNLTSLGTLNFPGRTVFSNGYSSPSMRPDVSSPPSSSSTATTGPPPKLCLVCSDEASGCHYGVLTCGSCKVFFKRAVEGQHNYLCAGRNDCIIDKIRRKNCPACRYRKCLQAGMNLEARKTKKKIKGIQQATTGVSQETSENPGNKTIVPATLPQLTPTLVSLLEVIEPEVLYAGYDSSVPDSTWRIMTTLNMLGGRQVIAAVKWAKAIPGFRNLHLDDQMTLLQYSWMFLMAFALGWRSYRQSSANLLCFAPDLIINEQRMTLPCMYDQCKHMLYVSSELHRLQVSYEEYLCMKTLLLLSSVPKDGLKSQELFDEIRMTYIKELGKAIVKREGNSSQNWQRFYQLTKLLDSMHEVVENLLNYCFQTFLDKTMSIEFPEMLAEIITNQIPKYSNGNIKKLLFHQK

COc1cccc(OC)c1C(=O)N[C@@H]1C(=O)N2[C@@H]1SC(C)(C)[C@@H]2C(=O)O
inactive: outcome [1] | outcome [2] | outcome [3] | outcome [4] | outcome [5] | outcome [6] | outcome [7] | Potency [8] | Potency [9]

CC(=O)OCC(=O)[C@@]1(O)[C@H](C)C[C@H]2[C@@H]3CCC4=CC(=O)C=C[C@]4(C)[C@@]3(F)[C@@H](O)C[C@@]21C
inactive: outcome [2] | outcome [3] | outcome [4] | outcome [5] | outcome [6] | outcome [7]

CN1C(C)(C)CC(O)CC1(C)C
inactive: outcome [2] | outcome [3] | outcome [4] | outcome [5] | outcome [6] | outcome [7]

NC(=O)N[C@@H](CCC(=O)O)C(=O)O
inactive: outcome [2] | outcome [3] | outcome [5] | outcome [6] | outcome [7] | Potency [8] | Potency [9]

O=C(O)CCSCCC(=O)O
inactive: outcome [1] | outcome [2] | outcome [3] | outcome [5] | outcome [6] | outcome [7] | Potency [8] | Potency [9]

CC1=C(C/C=C(\C)CCC[C@H](C)CCC[C@H](C)CCCC(C)C)C(=O)c2ccccc2C1=O
inactive: outcome [1] | outcome [2] | outcome [3] | outcome [4] | outcome [5] | outcome [6] | outcome [7] | Potency [8] | Potency [9]

CC(C#N)(CCC(=O)O)N=NC(C)(C#N)CCC(=O)O (centres undefined)
inactive: outcome [1] | outcome [2] | outcome [3] | outcome [4] | outcome [5] | outcome [6] | outcome [7] | Potency [8] | Potency [9]

C=C[Si](OC(C)=O)(OC(C)=O)OC(C)=O
inactive: outcome [1] | outcome [2] | outcome [3] | outcome [4] | outcome [5] | outcome [6] | outcome [7] | Potency [8]

CCOC(=O)c1ccccc1
inactive: outcome [1] | outcome [2] | outcome [3] | outcome [4] | outcome [5] | outcome [6] | outcome [7] | Potency [8] | Potency [9]

C[N+]1(CC2COC(c3ccccc3)(c3ccccc3)O2)CCCCC1 (centres undefined)
inactive: outcome [1] | outcome [2] | outcome [3] | outcome [4] | outcome [5] | outcome [6] | outcome [7] | Potency [9]

CN(C)CCCN(C)CCCN(C)C
inactive: outcome [1] | outcome [2] | outcome [3] | outcome [4] | outcome [5] | outcome [6] | outcome [7] | Potency [8] | Potency [9]

CC1=CC(=O)[C@H]2C[C@@H]1C2(C)C
inactive: outcome [2] | outcome [3] | outcome [4] | outcome [5] | outcome [6] | Potency [8] | Potency [9]

CN1CC(=O)N/C1=N/C(=O)Nc1cccc(Cl)c1
inactive: outcome [1] | outcome [2] | outcome [3] | outcome [4] | outcome [5] | outcome [6] | Potency [8] | Potency [9]

CC(C)(C)OC(=O)c1cccc(N)c1
inactive: outcome [1] | outcome [2] | outcome [3] | outcome [4] | outcome [5] | outcome [6] | outcome [7] | Potency [8] | Potency [9]

O=Cc1cccc(Br)c1
inactive: outcome [1] | outcome [2] | outcome [3] | outcome [5] | outcome [6] | outcome [7] | Potency [8] | Potency [9]

O=C1NC(=O)C2CC=CCC12 (centres undefined)
inactive: outcome [1] | outcome [2] | outcome [3] | outcome [4] | outcome [5] | outcome [6] | outcome [7] | Potency [8] | Potency [9]

CC1(C)OC[C@@H](COC(=O)CCc2ccc(OC[C@@H](O)CNCCNC(=O)N3CCOCC3)cc2)O1
inactive: outcome [1] | outcome [2] | outcome [3] | outcome [4] | outcome [5] | outcome [6] | outcome [7] | Potency [8] | Potency [9]

CCOC(=O)COc1cc(-n2ncc(C(F)(F)F)c(C)c2=O)c(F)cc1Cl
inactive: outcome [2] | outcome [3] | outcome [4] | outcome [5] | outcome [6] | outcome [7] | Potency [8] | Potency [9]

O=C1CCCCCCCCCCCCCCO1
inactive: outcome [2] | outcome [3] | outcome [4] | outcome [5] | outcome [6] | outcome [7] | Potency [8] | Potency [9]

CO[C@@]1(NC(=O)C(C(=O)O)c2ccc(O)cc2)C(=O)N2C(C(=O)O)=C(CSc3nnnn3C)CO[C@@H]21 (some centres undefined)
inactive: activity change [2] 0.0756% [at 18.6 µM] | fluorescence, % of fluorescent control [3] 0.0003% [at 18.6 µM] | fluorescence, % of Rose Bengal [4] -0.105% [at 18.6 µM] | fluorescence, % of fluorescent control [5] 0.334% [at 18.6 µM] | fluorescence, % of fluorescein control [6] 0.0104% [at 18.6 µM] | Potency [8]

CCCc1nn(C)c2c(=O)[nH]c(-c3cc(S(=O)(=O)N4CCN(C)CC4)ccc3OCC)nc12
inactive: outcome [2] | outcome [3] | outcome [4] | outcome [5] | outcome [6] | outcome [7] | Potency [8]

C[N+](C)(C)CCCCCCCCCC[N+](C)(C)C
inactive: outcome [1] | outcome [2] | outcome [3] | outcome [5] | outcome [6] | outcome [7] | Potency [8]

C[C@H]1[C@H](NC(=O)/C(=N/OC(C)(C)C(=O)O)c2csc(N)n2)C(=O)N1S(=O)(=O)O (stereo in doubt)
inactive: activity change [2] 0.008% [at 18.6 µM] | fluorescence, % of fluorescent control [3] 0.271% [at 18.6 µM] | fluorescence, % of Rose Bengal [4] 0.467% [at 18.6 µM] | fluorescence, % of fluorescent control [5] 0.104% [at 18.6 µM] | fluorescence, % of fluorescein control [6] 0.102% [at 18.6 µM] | fluorescence, % of fluorescent control [7] 0.0116% [at 18.6 µM] | Potency [8] | Potency [9]

c1ccc(CCc2ccccc2)cc1
inactive: outcome [1] | outcome [2] | outcome [3] | outcome [4] | outcome [5] | outcome [6] | outcome [7]
